Bioassay records as filed in PubChem.
Sampled rows, rich in hits. Any-hit rate of the full collection: about 11%.
Pf growth 48h = inhibits P. falciparum growth in the first generation, 48 h; P. falciparum luciferase growth in erythrocytes, 48 h; hit rate 5.9% among 310,000; AID 504832; Potency, µM (top dose mostly 28.7 µM), for inactives: at the top dose activity change, negative = inhibition, actives largely listed as inhibitors; further: on the % scale 0 is the no-effect control and ±100 the full control effect
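In quantitative HTS format, infected erythrocytes bearing luciferase-reporter parasites were treated for a single generation at 37 C. Luminescence after adding detection reagent served as the growth measure.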
Pf growth 96h = inhibits malaria parasite growth, 96 h. P. falciparum luciferase reporter growth, 96 h. Potency, µM (top dose mostly 28.7 µM), without a hit: at the highest dose activity change, negative = inhibition, hits mostly inhibitors. hit rate 6.9% among 320,000; further: on the % scale 0 is the no-effect control and ±100 the full control effect
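P. falciparum expressing integrated firefly luciferase, in erythrocytes at 2% hematocrit, 0.05% parasitemia, incubated with compounds 96 h at 37 C, 5% CO2. Growth inhibition read as loss of luminescence; two-generation exposure targets delayed-death apicoplast inhibitors.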
AMA1-RON2 inh = AMA1-RON2 (P. falciparum) interaction inhibition | AlphaScreen AMA1-biotinylated RON2 peptide binding | Potency, µM (highest dose often 58.2 µM), for inactives: at the highest dose activity change, negative = inhibition, most hits filed as inhibitors | hit rate 0.2% among 360,000;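 further: 0% = vehicle wells and -100% = peptide control; nearly all actives have a fitted effect of over 45% in size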
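AMA1 (3D7) with his tag at 25 nM final met compounds first, then biotinylated RON2 peptide at 25 nM; detection used donor plus acceptor beads, 10 µg/mL apiece, read by AlphaScreen after 30 min at room temperature.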
NS1 function inh = blocks influenza NS1 protein function. Potency, µM (series often up to 46.1 µM), inactives show at the highest dose activity, positive = more growth. hit rate 0.4% among 270,000. AID 2326; calls by dose curve; further: actives are rising curves; nearly all actives have a fitted effect of over 50% in size
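Compounds were scored for reversing the slow growth caused by influenza A NS1 in S. cerevisiae, measured by optical density at 600 nm. Assay medium contained 2% galactose at pH 6.0; NS1-free yeast of the same strain were the positive control.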
Sm TGR inh = inhibitors of Schistosoma mansoni thioredoxin glutathione reductase; Potency, µM (titrated, usually from 114 µM), for inactives: at the top dose activity change, negative = inhibition, most hits filed as inhibitors; purified TGR, DTNB reduction, TNB absorbance 405 nm; AID 485364; hit rate 3% among 360,000; Q962Y6; further: on the % scale 0 is the no-effect control and ±100 the full control effect; nearly all actives have a fitted effect of over 60% in size
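TGR 20 nM + NADPH 100 uM (dispensed conc.), cpd preinc 15 min RT; start with NADPH (500 uM addition) then DTNB (15 mM addition). Kinetic TNB absorbance, 405 nm filter. Four-parameter Hill fit across titration.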
Starred values were filed as active, the others as inactive; ! = not confirmed by another sample. Unless noted, the call rests on the fitted dose curve; in most records, active means well fitted curve in the direction sought with a large enough effect; inconclusive means small, poorly fitted or top-dose-only effect, or another doubt; inactive means no such curve, though single readings can be large; an effect the other way counts as inactive or inconclusive. Potency means the concentration at half of the fitted maximal effect.

What do the screens show for `CCN1CCN(c2nc3c(S(=O)(=O)c4ccc(C)cc4)nnn3c3ccsc23)CC1`?
Sm TGR inh: -15%

How did O=C1C=CC(=O)N1c1ccccc1N1C(=O)C=CC1=O do in these assays?
AMA1-RON2 inh: 0%

What do the screens show for `CC(C)C(OC(=O)Cn1nnc2ccccc21)C(=O)NC1CCCC1` (stereo unspecified)?
Pf growth 48h: 8%; Pf growth 96h: -2%; AMA1-RON2 inh: -4%; NS1 function inh: -1%; Sm TGR inh: -2%

Results for CC1=C(C(=O)Nc2ccccc2)C(c2ccco2)C(C#N)=C(SCC(=O)OC(C)C)N1 (stereo unspecified) ?
Pf growth 48h: 2.3µM*; Pf growth 96h: 7.4µM*; AMA1-RON2 inh: -4%; NS1 function inh: 10%; Sm TGR inh: inconclusive

How did CNC(=O)c1cccc(NC(=O)c2cc(-c3ccccc3)nc3c2cnn3C(C)C)c1 do in these assays?
Pf growth 48h: 4.7µM*; Pf growth 96h: inconclusive; AMA1-RON2 inh: -6%; Sm TGR inh: -5%

What do the screens show for `Cc1onc(-c2ccccc2Cl)c1C(=O)Oc1ccccc1F`?
Sm TGR inh: 0%

What do the screens show for `Cc1nc(-c2ccc(C(=O)Nc3cc(S(N)(=O)=O)ccc3C)cc2)cs1`?
Pf growth 48h: -16%; Pf growth 96h: inconclusive; AMA1-RON2 inh: 0%; NS1 function inh: 29%; Sm TGR inh: 10%

What do the screens show for `CC1CC(C)CN(S(=O)(=O)c2ccc(NC(=O)CN3CCCCCC3)cc2)C1` (stereo unspecified)?
Pf growth 48h: 7.4µM*; Pf growth 96h: inconclusive; AMA1-RON2 inh: -4%; Sm TGR inh: -5%

What do the screens show for `COc1ccc(C2(c3ccc(OC)cc3)NC(=O)N(Cn3nnc4ccccc4c3=O)C2=O)cc1`?
Pf growth 48h: 12µM*; Pf growth 96h: inconclusive; AMA1-RON2 inh: -2%; NS1 function inh: -7%; Sm TGR inh: 6%

Results for COc1cc(O)c(C(CCN2CCN(c3ccccc3)CC2)c2ccc(N(C)C)cc2)c(OC)c1 (stereo unspecified) ?
Pf growth 48h: 0.83µM*; Pf growth 96h: 0.66µM*; AMA1-RON2 inh: 11µM*; NS1 function inh: -18%; Sm TGR inh: 5%

How did COc1ccccc1C(=O)NC(=O)Nc1nc(-c2ccccc2)cc(C(F)(F)F)n1 do in these assays?
Pf growth 48h: 3.7µM*; Pf growth 96h: 3.7µM*; AMA1-RON2 inh: -6%; NS1 function inh: 0%; Sm TGR inh: 8%

Results for Nc1c2c(nc3ccc(Br)cc13)N(C1CCCCC1)CC2 ?
Pf growth 48h: inconclusive; Pf growth 96h: 10µM*; Sm TGR inh: -19%

How did CCOc1ccc(NC(=O)CC2C(=O)N(c3ccc(OC)cc3)C(=O)N2C2CCCCC2)cc1 (stereo unspecified) do in these assays?
Sm TGR inh: 9%

How did O=C(NC1CCC(O)CC1)c1cc(-c2ccco2)nc2ccccc12 (stereo unspecified) do in these assays?
Pf growth 48h: inconclusive; Pf growth 96h: 46%; AMA1-RON2 inh: inconclusive; NS1 function inh: 11%; Sm TGR inh: 11µM*

How did COc1ccc(C2N(c3cc(Cl)ccc3OC)C(=O)C3CCCN32)c(OC)c1 (stereo unspecified) do in these assays?
Pf growth 96h: 0.93µM*; AMA1-RON2 inh: 17%; NS1 function inh: -48%; Sm TGR inh: 0%

How did O=C(NCCOc1ccccc1)C1=CC=CN2CCS(=O)(=O)N=C12 do in these assays?
AMA1-RON2 inh: 12%

How did CCC(C)NC(=O)c1cn(CC)c2cc(N3CCN(C)CC3)c(F)cc2c1=O (stereo unspecified) do in these assays?
Pf growth 48h: inconclusive; Pf growth 96h: -22%; AMA1-RON2 inh: -11%; NS1 function inh: -2%; Sm TGR inh: -6%

What do the screens show for `CC(C)(C)c1nc2ccc(NS(=O)(=O)c3ccc(F)c(F)c3F)cc2[nH]1`?
Pf growth 48h: inconclusive; Pf growth 96h: 20%; AMA1-RON2 inh: -2%; NS1 function inh: -7%; Sm TGR inh: 4%

Results for CC(Oc1ccccc1)C(=O)Nc1cc(Cl)ccc1-n1cncn1 (stereo unspecified) ?
Pf growth 48h: 3.7µM*; Pf growth 96h: 2.3µM*; AMA1-RON2 inh: -13%; Sm TGR inh: 6%

Results for CCSc1nc(O)cc(=O)n1CC ?
Pf growth 48h: -1%; Pf growth 96h: 60%; AMA1-RON2 inh: 0%; Sm TGR inh: 13%

How did CC(/C=N/NC(=O)c1nnn(-c2nonc2N)c1CN(C)C)=C\c1ccco1 do in these assays?
Pf growth 48h: inconclusive; Pf growth 96h: -2%; AMA1-RON2 inh: 73%; NS1 function inh: -2%; Sm TGR inh: 45µM*

What do the screens show for `Cc1cc(C)c(OCCCCN2CCNCC2)c(C)c1`?
Pf growth 48h: inconclusive; Pf growth 96h: 3.3µM*; AMA1-RON2 inh: -1%; NS1 function inh: 1%; Sm TGR inh: 2%

How did Cc1ccccc1-c1nc(CS(=O)CC(=O)NCCCN(C)c2ccccc2)c(C)o1 (stereo unspecified) do in these assays?
Pf growth 48h: 6%; Pf growth 96h: 57%; AMA1-RON2 inh: -20%; NS1 function inh: -43%; Sm TGR inh: -28%

Results for CC(C)CN(C(=O)COC(=O)c1nc(Cl)ccc1Cl)C1CCS(=O)(=O)C1 (stereo unspecified) ?
Pf growth 48h: 21%; Pf growth 96h: -11%; AMA1-RON2 inh: -6%; Sm TGR inh: 0%

Results for CC1CCN(S(=O)(=O)c2cccc(S(=O)(=O)N3CCCC3)c2)CC1 ?
Pf growth 48h: 0%; Pf growth 96h: -9%; AMA1-RON2 inh: 0%; NS1 function inh: -8%; Sm TGR inh: 6%

How did CCOc1ccc(C(CCc2ccccc2)NC(=O)c2ccccc2F)cc1OCC (stereo unspecified) do in these assays?
Pf growth 96h: 1.5µM*; AMA1-RON2 inh: -5%; NS1 function inh: -7%; Sm TGR inh: -17%

How did CCN1C(=NCCOC)N[C@@H](CCc2ccccc2)[C@H](C(=O)OC)[C@H]1C do in these assays?
Pf growth 48h: 1%; Pf growth 96h: 17µM*!; AMA1-RON2 inh: 2%; NS1 function inh: -7%; Sm TGR inh: -14%

Results for COc1ccc(S(=O)(=O)N2CCN(C(=O)c3cc(C)on3)CC2)cc1 ?
Pf growth 48h: 5%; Pf growth 96h: inconclusive; AMA1-RON2 inh: 13%; Sm TGR inh: -11%

Results for CCOc1ccc(NS(=O)(=O)c2ccc(C(=O)NNC(=O)c3ccccc3O)cc2)cc1 ?
Pf growth 48h: inconclusive; Pf growth 96h: inconclusive; AMA1-RON2 inh: 63%; Sm TGR inh: -12%

Results for C=CCn1c(C)nnc1SCC(=O)N1c2ccccc2NC(=O)C1(C)C ?
AMA1-RON2 inh: -10%

What do the screens show for `O=C(CSc1nc2nn(-c3ccccc3)c(=O)c-2c2n1CCCCC2)NCCCc1ccccc1`?
Pf growth 48h: 9.3µM*; Pf growth 96h: inconclusive; AMA1-RON2 inh: 4%; Sm TGR inh: -2%

What do the screens show for `CCC(NC(=O)C1CCCC1)c1ccccc1` (stereo unspecified)?
AMA1-RON2 inh: -13%

How did CCOc1ccc(C(=O)Nc2ccc(-c3nc4ccccc4[nH]3)cc2)cc1[N+](=O)[O-] do in these assays?
Pf growth 48h: 1.9µM*; Pf growth 96h: -18%; AMA1-RON2 inh: -8%; NS1 function inh: 25%; Sm TGR inh: -1%
